Results on eight compounds are retold here after PubChem BioAssay (NCI).

Test systems include HCT-15 colon; HT29 colon; SNB-75 CNS; SNB-19 CNS; U251 CNS; PC-3 prostate; SK-MEL-5 melanoma; UACC-62 melanoma; LOX IMVI melanoma; SK-MEL-28 melanoma; SK-MEL-2 melanoma; EKVX NSCLC; SN12C renal; UO-31 renal; TK-10 renal; ACHN renal; CAKI-1 renal; CCRF-CEM leukemia; MOLT-4 leukemia.
Common to all, as to test: NCI-60 one-dose screen, 48 h (100 = growth as untreated, 0 = no growth, -100 = all killed)
What all share (conditions): 10 µM unless noted

About 83,000 compounds went through this panel and 20% of them were active in at least one assay; those are over-represented in the sample as a whole.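 A percent growth of 40 corresponds to 60% growth inhibition; 0 means no net growth; -100 means all cells died. Active threshold: below 10.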 A number with no mark means an inactive call. The source made the active and inactive calls.

Take `Cc1ccccc1CNc1ccc(N2CCOCC2)cc1`: the growth was 101% in the assay with HCT-15 colon; 105% in the assay on HT29 colon; 92.7% in the assay on SNB-75 CNS; 101% with SNB-19 CNS; 100% in the assay on U251 CNS; 99.6% with PC-3 prostate. Further, the growth is 99.5% in the assay on SK-MEL-5 melanoma; 94.8% in the assay on UACC-62 melanoma; 102% with LOX IMVI melanoma; 99.8% in the assay on SK-MEL-28 melanoma; 102% in the assay on SK-MEL-2 melanoma; 104% in the assay with EKVX NSCLC. The growth in the assay with SN12C renal is 96.3%; with UO-31 renal, 107%; in the assay on TK-10 renal, 95.3%; in the assay with ACHN renal, 108%; in the assay with CAKI-1 renal, 99.1%; with CCRF-CEM leukemia it was 112%. Moreover, in the assay on MOLT-4 leukemia, the growth was 101%.
Regarding `Cc1ccc(C(=O)Nc2ccccc2C(=O)N/N=C(\c2ccccc2)c2ccccn2)cc1`, the growth is 29.1% in the assay with HCT-15 colon; 24.9% in the assay on HT29 colon; 22.1% with SNB-75 CNS; 26.2% with SNB-19 CNS; 22.6% with U251 CNS; 33.1% with PC-3 prostate. Also, the growth is -4.18% (active) with SK-MEL-5 melanoma; 5.33% (active) in the assay on UACC-62 melanoma; 5.79% (active) in the assay with LOX IMVI melanoma; 32.4% in the assay with SK-MEL-28 melanoma; 41.4% in the assay on SK-MEL-2 melanoma; 13.1% with EKVX NSCLC. Besides, the growth in the assay with SN12C renal was 28.9%; in the assay with UO-31 renal, 3.57% (active); in the assay with TK-10 renal, 47.2%; with ACHN renal, 15.1%; in the assay with CAKI-1 renal, 10.5%; with CCRF-CEM leukemia it was 8.79% (active). The growth in the assay with MOLT-4 leukemia was 15.8%.
With `N#Cc1ccc(-c2ccc3c(c2)NC(=O)/C3=C\c2ccc[nH]2)cc1`, the growth was 58.3% in the assay with HCT-15 colon; 103% in the assay with HT29 colon; 57% in the assay with SNB-75 CNS; 99.3% in the assay with SNB-19 CNS; 103% in the assay on U251 CNS; 84.7% in the assay on PC-3 prostate. For the same compound, the growth with SK-MEL-5 melanoma is 85.4%; in the assay on UACC-62 melanoma it was 88.4%; in the assay on LOX IMVI melanoma, 97.5%; with SK-MEL-28 melanoma, 107%; in the assay on SK-MEL-2 melanoma it was 89.3%; in the assay with EKVX NSCLC, 26.5%. Also, the growth was 95.8% in the assay with SN12C renal; 72% with UO-31 renal; 54.4% in the assay on TK-10 renal; 101% with ACHN renal; 82.4% in the assay on CAKI-1 renal; 103% with CCRF-CEM leukemia. The growth in the assay on MOLT-4 leukemia was 109%.
Take `Cc1n[nH]c(C)c1-c1c(C)n[nH]c1C`: the growth in the assay with HCT-15 colon was -13.6% (active); with HT29 colon, 7.37% (active); in the assay on SNB-75 CNS, 35.2%; in the assay on SNB-19 CNS, 28.3%; in the assay with U251 CNS it was 1.27% (active); in the assay with PC-3 prostate, 17.8%. Besides, the growth in the assay on SK-MEL-5 melanoma was 0.89% (active); in the assay on UACC-62 melanoma, 7.89% (active); with LOX IMVI melanoma it was -64.3% (active); with SK-MEL-28 melanoma, 11.9%; in the assay on SK-MEL-2 melanoma, 29.9%; with EKVX NSCLC, 18.2%. For the same compound, the growth in the assay on SN12C renal was 9.52% (active); in the assay with UO-31 renal, -0.471% (active); in the assay on TK-10 renal, 13%; in the assay on ACHN renal, -47.7% (active); in the assay on CAKI-1 renal, -36% (active); in the assay with CCRF-CEM leukemia it was 12.3%. The growth with MOLT-4 leukemia was 0.721% (active).
In the case of `O=CNc1cc(Cl)cc(Cl)c1`, the growth is 103% in the assay with HCT-15 colon; 101% in the assay on HT29 colon; 104% in the assay with SNB-75 CNS; 99.7% in the assay on SNB-19 CNS; 102% with U251 CNS; 96.1% with PC-3 prostate. For the same compound, the growth is 102% in the assay on SK-MEL-5 melanoma; 96.1% in the assay with UACC-62 melanoma; 108% in the assay on LOX IMVI melanoma; 103% in the assay on SK-MEL-28 melanoma; 100% in the assay on SK-MEL-2 melanoma; 96.7% with EKVX NSCLC. For the same compound, the growth in the assay with SN12C renal is 95.9%; in the assay with UO-31 renal, 90.1%; with TK-10 renal it was 101%; in the assay on ACHN renal, 101%; in the assay on CAKI-1 renal it was 92.3%; in the assay with CCRF-CEM leukemia, 101%. The growth in the assay with MOLT-4 leukemia is 97.5%.
In the case of `CC1(C)CC[C@]2(C(=O)NCC#CCN3CCOCC3)CC[C@]3(C)C(=CC[C@@H]4[C@@]5(C)Cc6c([nH]c7ccccc67)C(C)(C)[C@@H]5CC[C@]43C)[C@@H]2C1`, the growth with HCT-15 colon is 93.5%; with HT29 colon, 83.5%; with SNB-75 CNS, 98.2%; with SNB-19 CNS, 93.1%; with U251 CNS it was 87.9%; with PC-3 prostate it was 58.6%. In addition, the growth is 88.8% with SK-MEL-5 melanoma; 49.3% with UACC-62 melanoma; 94.6% in the assay with LOX IMVI melanoma; 67.7% in the assay on SK-MEL-28 melanoma; 94.6% with SK-MEL-2 melanoma; 96.8% in the assay on EKVX NSCLC. The growth in the assay on SN12C renal is 94.4%; with UO-31 renal it was 81.6%; with TK-10 renal it was 95.7%; in the assay with ACHN renal, 73.1%; with CAKI-1 renal, 81.9%; with CCRF-CEM leukemia, 83.1%. Also, the growth in the assay with MOLT-4 leukemia is 72.3%.
On to `O=C(CCN1CCCC1)Nc1ccc2c(NCc3ccc(F)cc3)c3ccccc3nc2c1`, for which the growth is 14.3% in the assay with HCT-15 colon; 0.774% (active) in the assay with HT29 colon; -11% (active) with SNB-75 CNS; 4.86% (active) in the assay with SNB-19 CNS; -39.3% (active) with U251 CNS; -17% (active) with PC-3 prostate. Also, the growth in the assay with SK-MEL-5 melanoma is 30.5%; in the assay on UACC-62 melanoma, 1.75% (active); with LOX IMVI melanoma it was -74% (active); in the assay on SK-MEL-28 melanoma, 30.5%; in the assay on SK-MEL-2 melanoma it was -5.55% (active); with EKVX NSCLC, 14.6%. In addition, the growth in the assay on SN12C renal was -2.56% (active); in the assay on UO-31 renal it was 1.44% (active); in the assay on TK-10 renal, -3.79% (active); in the assay on ACHN renal it was 5.75% (active); in the assay with CAKI-1 renal it was 3.81% (active); in the assay with CCRF-CEM leukemia, -15.2% (active). Further, the growth with MOLT-4 leukemia is -19.8% (active).
With `CCSc1ccc2c(c1)N(CCCN1CCN(C)CC1)c1ccccc1S2`, the growth was 2.48% (active) in the assay with HCT-15 colon; -14.7% (active) in the assay with HT29 colon; 28.3% with SNB-75 CNS; 68.8% in the assay on SNB-19 CNS; 36.2% with U251 CNS; 51.9% in the assay on PC-3 prostate. For the same compound, the growth in the assay with SK-MEL-5 melanoma was -98.7% (active); with UACC-62 melanoma, -43% (active); in the assay with LOX IMVI melanoma, -82.5% (active); in the assay with SK-MEL-28 melanoma, -85.2% (active); in the assay on SK-MEL-2 melanoma, 69%; in the assay with EKVX NSCLC, 59.3%. Moreover, the growth is 57.6% in the assay with SN12C renal; 9.67% (active) with UO-31 renal; 55.6% in the assay with TK-10 renal; 43.5% with ACHN renal; 50% in the assay on CAKI-1 renal; 27.9% in the assay with CCRF-CEM leukemia. For the same compound, the growth with MOLT-4 leukemia is 18.5%.
